AmpC detergent = qHTS Inhibitors of AmpC Beta-Lactamase (assay with detergent). P00811. AmpC hydrolysis of nitrocefin, absorbance 480 nm, 0.01% Triton. Potency, µM (series often up to 114 µM), for inactives: top-dose activity change, negative = inhibition, hits mostly inhibitors. 370,000 tested, 0.041% active. AID 485294, 2010;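 also: potency is read from the fitted curve at half-maximal effect; 0% = no-compound wells and -100% = no-enzyme wells; nearly all actives have a fitted effect of over 25% in size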
Target sequence (P00811 whole entry, looked up): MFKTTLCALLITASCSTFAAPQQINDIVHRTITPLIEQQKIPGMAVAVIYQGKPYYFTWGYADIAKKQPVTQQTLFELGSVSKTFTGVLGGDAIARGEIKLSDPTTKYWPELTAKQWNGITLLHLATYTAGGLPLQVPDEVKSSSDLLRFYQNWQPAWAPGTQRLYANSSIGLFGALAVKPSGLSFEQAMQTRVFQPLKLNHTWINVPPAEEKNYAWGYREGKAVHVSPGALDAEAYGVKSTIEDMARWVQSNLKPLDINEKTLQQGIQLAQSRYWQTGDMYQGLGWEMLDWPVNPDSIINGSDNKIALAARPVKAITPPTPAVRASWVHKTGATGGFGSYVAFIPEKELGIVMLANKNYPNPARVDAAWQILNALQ
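AmpC (5.3 nM in the dispensed reagent) in 20 mM phosphate pH 7.0 with 0.01% (detergent screen) or 0.0001% Triton X-100 was preincubated with compounds for 15 min at room temperature. Nitrocefin was then added from an 800 uM solution, and hydrolysis was followed at 480 nm.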
Shiga toxin inh = A qHTS for Small Molecule Inhibitors of Shiga Toxin; Vero cells, Shiga toxin protein synthesis inhibition reporter; inhibition, % at 38.7 µM; 290,000 tested, 9.2% active; AID 2315, 2010; in the data active = inhibition mostly above about 28%, no sharp cut-off; inactive = mostly below about 43%; also: 0% is about no effect
AmpC no deterg = qHTS Inhibitors of AmpC Beta-Lactamase (assay without detergent) | P00811 | AID 485341, 2010 | AmpC nitrocefin hydrolysis, absorbance 480 nm, 0.0001% Triton | 330,000 tested, 0.52% active | Potency, µM (highest dose often 57.1 µM), without a hit: at the top dose activity change, negative = inhibition, actives largely listed as inhibitors;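 also: potency is read from the fitted curve at half-maximal effect; plate controls were no compound for no effect and no enzyme for full effect; nearly all actives have a fitted effect of over 20% in size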
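20 mM phosphate pH 7.0 + 0.01% (detergent screen) or 0.0001% Triton X-100; 5.3 nM AmpC reagent; cpd preinc 15 min RT; nitrocefin (800 uM stock) to start; A480 q20 s × 4 min; Activity was normalised to no-enzyme and no-compound control wells.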
NS1 function inh = qHTS Assay for Inhibitors of Influenza NS1 Protein Function; 270,000 tested, 0.4% active; Potency, µM (top dose mostly 46.1 µM), inactives show at the top dose activity, positive = more growth; AID 2326, 2010; calls by dose curve; also: potency is read from the fitted curve at half-maximal effect; actives are rising curves; nearly all actives have a fitted effect of over 50% in size
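In this qHTS, NS1 from influenza A is expressed in budding yeast, where it slows growth. Cells are switched from glucose to 2% galactose medium (pH 6.0, -URA), treated with compound, and growth recovery is read at OD600.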
CHX counter = Cycloheximide Counterscreen for Small Molecule Inhibitors of Shiga Toxin. cell reporter, cycloheximide protein synthesis inhibition counterscreen. max response, %. 300,000 tested, 12% active. AID 2314, 2010; in the data active = max response mostly above about 13%, no sharp cut-off; inactive = mostly below about 14%; also: read at 38.3 µM for the half of the compounds with a filed dose; 0% is about no effect
Active calls of the source: *; [ ] = another dose, or the depositor's remark. The entries come from a sample that favours hits as a whole. Unless noted, calls follow the shape of the dose curve; as a rule, active = well fitted curve in the direction sought with a large enough effect; inconclusive = small, poorly fitted or top-dose-only effect, or another doubt; inactive = no such curve, though single readings can be large; an effect the other way counts as inactive or inconclusive.

Results for Cc1occc1C(=O)/C(C#N)=C/c1ccc(O)c(Br)c1 ?
AmpC detergent: -11%; Shiga toxin inh: 14; AmpC no deterg: -26%; NS1 function inh: -4%; CHX counter: 0

Results for CCCCNC(=S)NNC(=O)c1csc(CC)c1 ?
AmpC detergent: -6%; Shiga toxin inh: 34*; AmpC no deterg: -18%; NS1 function inh: 5%; CHX counter: 9

Results for COc1ccc(-n2c(SC3CCOC3=O)nc3ccccc3c2=O)cc1Cl (configuration not stated) ?
AmpC detergent: 4%; Shiga toxin inh: -10; AmpC no deterg: -16%; CHX counter: -2

How did COc1ccc(C(=O)NC(=S)NCC2CCCO2)cc1 (configuration not stated) do in these assays?
AmpC detergent: inconclusive; Shiga toxin inh: 54*; AmpC no deterg: -28%; NS1 function inh: 17%; CHX counter: 42*

How did CS(=O)(=O)Nc1cccc(C2=NN(S(C)(=O)=O)C(c3ccccc3)C2)c1 (configuration not stated) do in these assays?
AmpC detergent: 3%; Shiga toxin inh: 27; AmpC no deterg: -13%; CHX counter: 9

How did O=C(NC(=S)Nc1cccc([N+](=O)[O-])c1)c1ccccc1 do in these assays?
AmpC detergent: 7%; Shiga toxin inh: 78*; AmpC no deterg: -29%; NS1 function inh: -3%; CHX counter: 36*

How did CC(Oc1ccc(Cl)cc1Cl)C(=O)NCCC1=CCCCC1 (configuration not stated) do in these assays?
AmpC detergent: -1%; Shiga toxin inh: -7; AmpC no deterg: 4%; NS1 function inh: -26%; CHX counter: -1

How did Cc1nc(-c2cccc(S(=O)(=O)N3CCOCC3)c2)cs1 do in these assays?
AmpC detergent: -8%; Shiga toxin inh: 2; AmpC no deterg: -3%; NS1 function inh: 19%; CHX counter: -2

Results for CCN(CC)C(=O)CSc1nc2sc3c(c2c(=O)n1CCCOC)CCC3 ?
AmpC detergent: -14%; AmpC no deterg: 128%; NS1 function inh: 3%; CHX counter: -2

What do the screens show for `CCN(C(=O)Cn1cnc2c1c(=O)n(C)c(=O)n2C)C1CCCCC1`?
AmpC detergent: -6%; AmpC no deterg: -15%

What do the screens show for `Cc1ccc(/C=N/NC(=O)c2cccs2)cc1[N+](=O)[O-]`?
AmpC detergent: -14%; Shiga toxin inh: 78*; AmpC no deterg: -34%; NS1 function inh: -41%; CHX counter: 39*

What do the screens show for `COCCn1nnnc1C(c1cccs1)N1CCN(c2cccc(C(F)(F)F)c2)CC1` (configuration not stated)?
AmpC detergent: inconclusive; Shiga toxin inh: -17; AmpC no deterg: 63%; NS1 function inh: -9%; CHX counter: -2

How did CC(=O)c1c(C)[nH]c(C(=O)OCc2cccc(C)c2)c1C do in these assays?
AmpC detergent: 3%; Shiga toxin inh: 95*; AmpC no deterg: -2%; NS1 function inh: -20%; CHX counter: 36*

What do the screens show for `O=C(CSc1nnc(-c2ccc(F)cc2)o1)Nc1ccc(S(=O)(=O)N2CCCC2)cc1`?
AmpC detergent: -9%; Shiga toxin inh: 42; AmpC no deterg: -21%; NS1 function inh: -2%; CHX counter: 20*

Results for C[C@H](C(=O)c1ccccc1)C(c1ccccc1)N1CCOCC1 (some centres not stated) ?
NS1 function inh: 0%

How did CC(C)(C)OC(=O)C[C@H]1C/C=C\C[C@@H](CC(=O)N(CCO)Cc2ccccc2)C(=O)N[C@H](Cc2c[nH]c3ccccc23)COC1=O do in these assays?
AmpC no deterg: 244%

What do the screens show for `Cc1cc(NC(=O)COC(=O)c2ccccc2[N+](=O)[O-])no1`?
AmpC detergent: -25%; Shiga toxin inh: 45; AmpC no deterg: -13%; CHX counter: 28*

What do the screens show for `CCC(=O)NC(=S)Nc1ccc(NC(=O)c2ccco2)c(OC)c1`?
AmpC detergent: 0%; Shiga toxin inh: active; AmpC no deterg: -19%; NS1 function inh: 5%; CHX counter: 10

What do the screens show for `CCOC(=O)c1cc(/C(C)=N/OC(=O)c2ccc(Cl)cc2)on1`?
AmpC detergent: -5%; Shiga toxin inh: -16; AmpC no deterg: -5%; NS1 function inh: 2%; CHX counter: 3

Results for COc1cc2cc(C(c3nnnn3C3CCCCC3)N(C)C3CCCCC3)c(=O)[nH]c2cc1OC (configuration not stated) ?
AmpC detergent: 3%; Shiga toxin inh: -9; AmpC no deterg: 143%; NS1 function inh: -39%; CHX counter: -4

Results for COc1ccc(CCN2CC(C(=O)NCCc3ccccc3)CC2=O)cc1OC (configuration not stated) ?
AmpC detergent: 4%; Shiga toxin inh: 172*; AmpC no deterg: 3%; CHX counter: 36*

What do the screens show for `O=C(NNC(=O)c1ccccc1O)c1ccc(Cl)cc1`?
AmpC detergent: -15%; Shiga toxin inh: 48*; AmpC no deterg: -17%; NS1 function inh: -11%; CHX counter: 33*

Results for O=C(Cn1nc(N2CCN(c3ccccc3)CC2)ccc1=O)NCc1ccccc1F ?
AmpC detergent: -2%

What do the screens show for `CCOc1ccc2nc(SCCNS(=O)(=O)c3ccccc3)sc2c1`?
AmpC detergent: inconclusive; Shiga toxin inh: -5; AmpC no deterg: -30%; NS1 function inh: -2%; CHX counter: 1

How did C=C1SC(=Nc2ccccc2Cl)N(C(=O)c2sc3ccccc3c2Cl)C12CCCCC2 do in these assays?
AmpC detergent: -6%; Shiga toxin inh: 43; AmpC no deterg: -37%; NS1 function inh: -2%; CHX counter: 25*

What do the screens show for `O=C(NCc1nc(-c2ccccc2)no1)c1ccco1`?
AmpC detergent: 18%

What do the screens show for `O=C(Cc1ccc(-c2ccccc2)cc1)Nc1ccccc1`?
AmpC detergent: 1%; Shiga toxin inh: 21; AmpC no deterg: -23%; NS1 function inh: 0%; CHX counter: 22*

Results for COc1cc2cc3c(N)c(C(=O)NCc4ccco4)sc3nc2cc1OC ?
AmpC detergent: -18%; Shiga toxin inh: 54*; AmpC no deterg: 104%; NS1 function inh: -1%; CHX counter: 16*

Results for CCCc1ccc(-c2cc(NC(=O)CSc3nnc(N)s3)n(-c3ccccc3)n2)cc1 ?
AmpC detergent: 3%; Shiga toxin inh: 99*; AmpC no deterg: -24%; NS1 function inh: inconclusive; CHX counter: 43*

How did O=C1CCN(CCc2ccccc2)CCN1[C@H](CSc1ccccc1)c1ccccc1 do in these assays?
AmpC detergent: -15%; Shiga toxin inh: 13; AmpC no deterg: 58%; NS1 function inh: -50%; CHX counter: 15*

What do the screens show for `Cc1cccc(C)c1OCC(=O)Nc1c(C(=O)c2ccccc2)oc2ccccc12`?
AmpC detergent: 19%

How did Cc1ccc(NCc2nc3ccccc3n2C)cc1 do in these assays?
AmpC detergent: 4%; Shiga toxin inh: 95*; AmpC no deterg: 0%; NS1 function inh: inconclusive; CHX counter: 49*

Results for CC(=O)Nc1cc(-c2ccc(Cl)cc2)[nH]n1 ?
AmpC detergent: -4%; Shiga toxin inh: 40; AmpC no deterg: -17%; NS1 function inh: -2%; CHX counter: 44*

How did NNCCc1ccccc1 do in these assays?
AmpC detergent: -7%; Shiga toxin inh: 110*; AmpC no deterg: -13%; NS1 function inh: -21%; CHX counter: 47*

How did Cc1noc(C)c1-c1nc(CS(=O)(=O)c2ccc(Cl)cc2)no1 do in these assays?
AmpC detergent: -5%; Shiga toxin inh: -6; AmpC no deterg: -19%; NS1 function inh: -1%; CHX counter: -1

Compound activity (PubChem)
